Laboratory results published in PubChem BioAssay (NCATS).
“And” between values parts separate entries of the source, which are not always exact repeats. Equal values may be shown once. Inconclusive results are not listed. The source made the active and inactive calls. The call rests on the fitted dose curve; in most records, active means well fitted inhibition curve with a large enough effect in the main read-out, with a control signal flat (not every such curve was filed as active); inconclusive means small, poorly fitted or top-dose-only effect, or effect the other way, or a change in a side signal; inactive means no such curve, though single readings can be large or run the other way.

Experiment: Nrf2 qHTS screen for inhibitors: Validation (AID 493153)
Conditions: A549 ARE-Fluc reporter, 18-24 h; Potency: luciferase luminescence; viability change: measured here: cytotoxicity max response; luciferase luminescence, at 46.1 µM (top of the series)
Source text: NIH Molecular Libraries Probe Production Network [MLPCN] NIH Chemical Genomics Center [NCGC] MLPCN Grant: R03-MH092170-01 Assay Provider: Shyam Biswal, Johns Hopkins University Assay Overview: Nrf2 is a transcription factor that maintains cellular redox homoestasis and protects cells from xenobiotics. Nrf2 binds to the antioxidant response element (ARE) to induce gene expression of a broad spectrum of genes that encode for antioxidants. […] Finding a small molecule that act as an inhibitor of Nrf2 function would represent a novel therapeutic target that could lead to improvement in survival of patients undergoing chemo- and/or radio- therapy. 1. Shibata, T., et al., Genetic Alteration of Keap1 Confers Constitutive Nrf2 Activation and Resistance to Chemotherapy in Gallbladder Cancer. Gastroenterology, 2008. 2. Sjoblom, T., et al., The consensus coding sequences of human breast and colorectal cancers. Science, 2006. 314(5797): p. 268-74.
Assay Protocol Summary: A concentration-response assay was performed with A549 ARE_Fluc cells which are suspended in 5% FBS OPTI-MEM. Five uL were dispensed into 1536-well white TC-treated plate using the Kalypsys dispenser to achieve a density of 5000 cells/well in all columns except column 1. The plate is incubated at 37deg C at 5% CO2 for 2 hours before 23 nL of compounds are added with the Kalypsys pin tool equipped with a 1,536-pin array containing 10-nL slotted pins (FP1S10, 0.457-mm diameter, 50.8 mm long; V&P Scientific). The control compounds Budesonide and Staurosporine are both added at a concentration of 2mM and Budesonide is also added as a 1:10 titration, starting at 200uM, to achieve dose-response. After an 18-24 hour incubation at 37deg C at 5% CO2, 5ul of medium is added to column 1. Afterwards 1ul of 5x of CellTiter-Fluor (Promega) is added to every well. The plate is then incubated at 37deg C at 5% CO2 for 30 minutes before they are read on the ViewLux (Perkin Elmer) for a fluorescent read Ex=405(10)/Em=525(10) for a 3 second exposure, 2x binning, and high gain. Then 3 uL of 3x BugLite is dispensed into all wells and the plate is incubated at ambient room temperature for 15 minutes. Afterwards another ViewLux read is performed using the clear filter to get a luminescent read with the settings of 40 second exposure, 2x binning, and high gain. Cytotoxicity is assessed through the first fluorescent read and then biochemical activity against Nrf2 is measured in the luminescent read.
Potency means the concentration at half of the fitted maximal effect.

**Q.** What does the source list for `N#CC(C#N)=Cc1ccc(O)c(O)c1`?
**A.** viability change: -7.57%; Potency: inactive

**Q.** Which viability change does the source give for `CCCN1CCC[C@@H]2Cc3nc(N)ncc3C[C@H]21` here?
**A.** Its viability change is 1.56%.

**Q.** And the Potency?
**A.** Its Potency is “inactive”.

**Q.** For `O=c1[nH]c2ccccc2n1CCCN1CCC(n2c(=O)[nH]c3cc(Cl)ccc32)CC1`, which viability change is on record?
**A.** Its viability change is -5.95%.

**Q.** And the Potency?
**A.** Its Potency is “inactive”.

**Q.** Which results are given for `COc1ccc(Cc2nccc3cc(OC)c(OC)cc23)cc1OC`?
**A.** Potency: 7.31 µM (active); viability change: -7.85%

**Q.** Which viability change does the source give for `CC[C@@H](CO)NC(=O)[C@@H]1C=C2c3cccc4c3c(cn4C)C[C@H]2N(C)C1` here?
**A.** The viability change was -1.92%.

**Q.** What about the Potency of the same compound?
**A.** The Potency was “inactive”.

**Q.** Which viability change does the source give for `CC(C)=CCOc1c2occc2cc2ccc(=O)oc12` here?
**A.** Its viability change is 0.848%.

**Q.** What about the Potency of the same compound?
**A.** The Potency was “inactive”.

**Q.** With `COc1ccccc1N1CCNCC1` as the compound, how does the Potency read?
**A.** The Potency was “inactive”.

**Q.** What about the viability change of the same compound?
**A.** Its viability change is 10.4%.

**Q.** With `CCCN1CCC[C@@H]2Cc3[nH]ncc3C[C@H]21` as the compound, how does the Potency read?
**A.** The Potency was “inactive”.

**Q.** What about the viability change of the same compound?
**A.** Its viability change is 1.53% and 0.366%.

**Q.** For `Cc1ccc(S(=O)(=O)N[C@@H](CCCCN)C(=O)CCl)cc1`, which Potency is on record?
**A.** Its Potency is “inactive”.

**Q.** What about the viability change of the same compound?
**A.** The viability change was -2.81%.

**Q.** What does the source list for `COc1ccc(C(CN(C)C)C2(O)CCCCC2)cc1` (stereo not given)?
**A.** Potency: inactive; viability change: 3.45%

**Q.** Which viability change does the source give for `Cc1cccc(C)c1NC1=NCCCS1` here?
**A.** Its viability change is -1.16%.

**Q.** And the Potency?
**A.** The Potency was “inactive”.

**Q.** Which viability change does the source give for `NN=C(N)N` here?
**A.** The viability change was 4.74% and 3.63%.

**Q.** What about the Potency of the same compound?
**A.** Its Potency is “inactive”.

**Q.** For `NCC(CC(=O)O)c1ccc(Cl)cc1` (stereo not given), which Potency is on record?
**A.** The Potency was 9.2 µM (active).

**Q.** What about the viability change of the same compound?
**A.** The viability change was 12.6%.

**Q.** What does the source list for `Cc1cccc(C)c1NC(=O)CN1CCCC1=O`?
**A.** Potency: inactive; viability change: -4.1%

**Q.** What does the source list for `Nc1ccncc1`?
**A.** Potency: inactive; viability change: -2.07%

**Q.** Which results are given for `NCC(O)c1ccc(O)cc1` (stereo not given)?
**A.** Potency: inactive; viability change: 0.943%

**Q.** What does the source list for `NCC1(CC(=O)O)CCCCC1`?
**A.** Potency: inactive; viability change: 10.1%

**Q.** Which Potency does the source give for `CCCC(C)(COC(N)=O)COC(=O)NC(C)C` (stereo not given) here?
**A.** The Potency was “inactive”.

**Q.** And the viability change?
**A.** The viability change was 5.42%.

**Q.** For `CCC1(C2=NCCN2)Cc2ccccc2O1` (stereo not given), which viability change is on record?
**A.** Its viability change is 1.87%.

**Q.** What about the Potency of the same compound?
**A.** Its Potency is “inactive”.

**Q.** Which results are given for `c1ccc(C2CC2)c(OCC2=NCCN2)c1`?
**A.** Potency: inactive; viability change: 5.58%
